Among the data in PubChem BioAssay (EPA / NIEHS) are outcome and AC50 values, retold here.

The structures appear in SMILES notation. Inconclusive results are not listed. Active and inactive are the calls of the source. The calls were made as follows, unless noted: active = hit-call score of the fitted dose curve at least 0.9, where 1 is the maximum; inconclusive = response in the unintended direction; inactive = score below 0.9.

The target of experiment [1] is Androgen receptor (Homo sapiens) (UniProt P10275). Nature of the experiment: ATG_AR_TRANS: Attagene TRANS-FACTORIAL HepG2 Assay for human Androgen Receptor (AR) (AID 2282973). The note with it: HepG2 Attagene TRANS-FACTORIAL AR reporter transcription. The method, boiled down: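 Steps: transfect HepG2 with multiple GAL4-UAS reporter transcription units (TRANS format, exogenous NR-Gal4 protein); dose 24 h; isolate RNA, reverse-transcribe, PCR-amplify, FAM-label, HpaI-digest; resolve by capillary electrophoresis. Positive direction vs DMSO.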

Experiment [2] concerns the target human CYP4F12, CYP4F12 (gene 66002) (UniProt Q9HCS2). Nature of the experiment: NVS_ADME_hCYP4F12: NovaScreen (NVS) CYP450-related Enzyme Activity (ADME) Assay for human CYP4F12 (AID 2283111). The method, boiled down:
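Recombinant enzyme with a fluorescent substrate, signal read at 0.5 h post-dose; activity loss analysed relative to acetonitrile. Compounds first run in duplicate at 10 uM, with follow-up concentration-response testing of actives.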

Experiment [3] addresses human Matrix Metalloproteinase-1 (MMP1), MMP1 (gene 4312) (UniProt P03956). Nature of the experiment: NVS_ENZ_hMMP1: NovaScreen (NVS) Enzymatic Assay for human Matrix Metalloproteinase-1 (MMP1) (AID 2283181). The procedure, abridged: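 Cell-free fluorescent substrate assay of human MMP1, read after 1 h. A single 25 uM duplicate screen was followed by concentration series to a maximum of 50 uM for actives meeting threshold; inhibition analysed against DMSO baseline.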

The target in experiment [4] is rat CYP1A2, Cyp1a2 (gene 24297) (UniProt P04799). Nature of the experiment: NVS_ADME_rCYP1A2: NovaScreen (NVS) CYP450-related Enzyme Activity (ADME) Assay for rat CYP1A2 (AID 2283115). The procedure, abridged:
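Primary testing ran in duplicate at 10 uM, with actives re-tested across concentration series. Fluorescence intensity from substrate turnover by recombinant protein, measured 1 hour post-dosing, with signal loss scored against acetonitrile vehicle.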

Experiment [5] deals with human Acetylcholinesterase (AChE), ACHE (gene 43) (UniProt P22303). Nature of the experiment: NVS_ENZ_hAChE: NovaScreen (NVS) Enzymatic Assay for human Acetylcholinesterase (AChE) (AID 2283129). The procedure, abridged:
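Actives from a duplicate single-point screen (25 uM) were followed up in concentration series. Enzyme activity read by absorbance (colorimetric) 0.33 hour after dosing, cell-free, normalized to DMSO, with loss of signal scored.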

In experiment [6] the target is human Aurora Kinase A - serine/threonine-protein Kinase 6 (AurA), AURKA (gene 6790) (UniProt O14965). Nature of the experiment: NVS_ENZ_hAurA: NovaScreen (NVS) Enzymatic Assay for human Aurora Kinase A - serine/threonine-protein Kinase 6 (AurA) (AID 2283142). The procedure, abridged: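 Recombinant human AurA activity read by fluorescence after mobility-shift separation of product from substrate; 1 hour incubation. Chemicals first run in duplicate at 25 uM, then concentration series to 50 uM if over threshold; fitted relative to DMSO.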

Experiment [7] deals with human Fibroblast Growth Factor Receptor 1 (FGFR1), FGFR1 (gene 2260) (UniProt P11362). Nature of the experiment: NVS_ENZ_hFGFR1: NovaScreen (NVS) Enzymatic Assay for human Fibroblast Growth Factor Receptor 1 (FGFR1) (AID 2283159). The procedure, abridged:
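Cell-free recombinant kinase with fluorescent substrate, product separated by electrophoretic mobility shift; read 1 hour after dosing, loss of signal relative to DMSO. Initial screen in duplicate at 25 uM, actives followed in concentration series.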

Experiment [8] concerns rat Monoamine Oxidase, MAO-A, Peripheral (MAOAP), gene 29253. Nature of the experiment: NVS_ENZ_rMAOAP: NovaScreen (NVS) Enzymatic Assay for rat Monoamine Oxidase, MAO-A, Peripheral (MAOAP) (AID 2283237). The method, boiled down:
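Scintillation counting tracked MAO-A activity in a cell-free rat liver mitochondrial membrane prep, read 1.17 hours after compound addition. Single-point duplicate testing at 25 uM preceded concentration-response follow-up; activity was fitted relative to DMSO.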

Experiment [9] concerns the target Cytochrome P450 2C18 (Homo sapiens) (UniProt P33260). Nature of the experiment: NVS_ADME_hCYP2C18: NovaScreen (NVS) CYP450-related Enzyme Activity (ADME) Assay for human CYP2C18 (AID 2283103; active = hit-call score of the fitted dose curve at least 0.9, where 1 is the maximum; inactive = score below 0.9). The method, boiled down: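 Enzyme activity measured by fluorescence 0.5 h after compound addition, using recombinant CYP2C18 and a specific substrate. Actives from duplicate 10 uM screening were retested in concentration series (top 20 uM); acetonitrile served as negative baseline.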

In experiment [10] the target is human CYP2C8, CYP2C8 (gene 1558) (UniProt P10632). Nature of the experiment: NVS_ADME_hCYP2C8: NovaScreen (NVS) CYP450-related Enzyme Activity (ADME) Assay for human CYP2C8 (AID 2283104; active = hit-call score of the fitted dose curve at least 0.9, where 1 is the maximum; inactive = score below 0.9). The method, boiled down: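 Fluorescence readout of substrate turnover by recombinant CYP2C8 after 0.5 h, baseline acetonitrile. Single-concentration duplicate screen at 10 uM preceded singleton concentration series (max 20 uM) for compounds passing the inhibition threshold.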

The target in experiment [11] is rat CYP2C12, Cyp2c12 (gene 25011) (UniProt P11510). Nature of the experiment: NVS_ADME_rCYP2C12: NovaScreen (NVS) CYP450-related Enzyme Activity (ADME) Assay for rat CYP2C12 (AID 2283119). The method, boiled down: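 Fluorescent-substrate turnover by recombinant rat CYP2C12, measured at 0.5 h, normalized to acetonitrile vehicle. Chemicals screened first at a single 10 uM concentration in duplicate, with concentration series for actives.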

The target in experiment [12] is rat CYP2D1, Cyp2d1 (gene 266684) (UniProt P10633). Nature of the experiment: NVS_ADME_rCYP2D1: NovaScreen (NVS) CYP450-related Enzyme Activity (ADME) Assay for rat CYP2D1 (AID 2283122). The procedure, abridged:
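Rat CYP2D1 enzyme activity measured by fluorescence intensity in a cell-free format, 0.75 h post-dosing, acetonitrile as negative control. Screening at 10 uM in duplicate, with actives followed in concentration series up to 20 uM.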

Experiment [13] addresses Protein deacetylase HDAC6 (Homo sapiens) (UniProt Q9UBN7). Nature of the experiment: NVS_ENZ_hHDAC6: NovaScreen (NVS) Enzymatic Assay for human Histone Deacetylase 6 (HDAC6) (AID 2283164). The procedure, abridged:
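Concentration-response runs up to 50 uM followed a duplicate 25 uM single-point screen. Deacetylase activity of recombinant human HDAC6 read by fluorescence after 1 h, with mobility-shift separation of substrate and product; DMSO as baseline.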

Experiment [14] concerns the target human Phosphatase and Tensin Homolog (PTEN), PTEN (gene 5728) (UniProt P60484). Nature of the experiment: NVS_ENZ_hPTEN: NovaScreen (NVS) Enzymatic Assay for human Phosphatase and Tensin Homolog (PTEN) (AID 2283203). The procedure, abridged: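 Loss of fluorescent product signal after mobility-shift separation reports PTEN activity, recombinant human enzyme, 1 h after compound addition. Single 25 uM duplicate screen, then concentration-response on actives; DMSO baseline.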

Experiment [15] has as its target human Tyrosine Protein Kinase Receptor Tie-2 (Tie2), TEK (gene 7010) (UniProt Q02763). Nature of the experiment: NVS_ENZ_hTie2: NovaScreen (NVS) Enzymatic Assay for human Tyrosine Protein Kinase Receptor Tie-2 (Tie2) (AID 2283225). The method, boiled down: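 Substrate and product were separated by mobility shift and detected by fluorescence after a 1-hour reaction with recombinant Tie2. Chemicals passing a 25 uM single-point screen were titrated to a maximum of 50 uM. Results were normalized to DMSO baseline.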

Experiment [16] addresses rat Monoamine Oxidase, MAO-B, Central (MAOBC), Maob (gene 25750) (UniProt P19643). Nature of the experiment: NVS_ENZ_rMAOBC: NovaScreen (NVS) Enzymatic Assay for rat Monoamine Oxidase, MAO-B, Central (MAOBC) (AID 2283238). The method, boiled down:
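Actives from a duplicate 25 uM screen went on to singleton concentration-response with a 50 uM maximum. Enzyme source was rat brain tissue MAO-B, assayed cell-free. Radiolabelled product was counted by scintillation 1.17 h post-dose, with signal loss relative to DMSO.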

Experiment [17] relates to rat Monoamine Oxidase, MAO-A, Central (MAOAC), gene 29253. Nature of the experiment: NVS_ENZ_rMAOAC: NovaScreen (NVS) Enzymatic Assay for rat Monoamine Oxidase, MAO-A, Central (MAOAC) (AID 2283243).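 Also: potency refers to inhibition seen as signal drop below DMSO baseline.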 The procedure, abridged: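 Single-concentration duplicate testing at 25 uM, then concentration-response for actives, in a lysate-based radiodetection MAO-A activity assay from rat brain. Enzyme activity measured 1.5 hours post-dosing; DMSO served as negative control and baseline.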

Experiment [18] addresses human Caspase 2 (CASP2), CASP2 (gene 835) (UniProt P42575). Nature of the experiment: NVS_ENZ_hCASP2: NovaScreen (NVS) Enzymatic Assay for human Caspase 2 (CASP2) (AID 2283135). The procedure, abridged: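 Single-point duplicate testing at 25 uM preceded concentration series topping at 50 uM. Activity of the recombinant E. coli-derived protease was followed by fluorescent substrate cleavage 1 h post-dosing, relative to DMSO.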

The nature of experiment [19]: CCTE_Harrill_HTTr_Apoptosis_PRF_DMEM_12hr: (Pilot) CCTE's 12-hour Apoptosis Assessment for the High-Throughput Transcriptomics (HTTr) Platform, in MCF-7 cells cultured in phenol red-free DMEM + 10% charcoal-stripped fetal bovine serum, Harrill Lab (AID 2283985; active = hit-call score of the fitted dose curve at least 0.9, where 1 is the maximum; inactive = score below 0.9). The method, boiled down:
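Caspase-3/7 activity by CellEvent Green high content imaging after 12 h compound exposure (eight concentrations) in MCF-7 grown in phenol red-free DMEM plus 10% charcoal-stripped serum; DMSO as baseline.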

Experiment [20] concerns the target human Androgen Receptor (AR), AR (gene 367) (UniProt P10275). Nature of the experiment: ATG_hAR_XSP1: Attagene TRANS-FACTORIAL Multi-Species (XSP1) HepG2 Assay for human Androgen Receptor (AR) (AID 2283785). As to the method: ATG_XSP1_multi-species_TRANS is a cell-based, multiplexed assay created by modifying the existing Attagene TRANS-FACTORIAL system to include a panel of nuclear receptors from some or all the following species: human (Homo sapiens), mouse (Mus musculus), frog (Xenopus laevis), zebrafish (Danio rerio), chicken (Gallus gallus), and turtle (Chrysemys picta). The ECOTOX-FACTORIAL format uses HepG2, a human liver cell line, with measurements taken at 24 hours after chemical dosing in a 24-well plate. Xsp1 included 3 nM 6-alpha-fluorotestosterone to partially stimulate the androgen receptor.ATG_hAR_XSP1 is one of 29 assay components measured or calculated from the ATG_XSP1_multi-species_TRANS assay. It is designed to make measurements of mRNA induction, a form of inducible reporter, as detected with fluorescence intensity signals by Reverse transcription polymerase chain reaction (RT-PCR) and Capillary electrophoresis technology.The assay endpoint ATG_hAR_XSP1 was analyzed in the positive analysis fitting direction relative to DMSO as the negative control and baseline of activity. […] Furthermore, this assay endpoint can be referred to as a primary readout, because this assay has produced multiple assay endpoints where this one serves a reporter gene function. […]

human Fibroblast Growth Factor Receptor 1 (FGFR1), FGFR1 (gene 2260), sequence (P11362 whole entry, looked up): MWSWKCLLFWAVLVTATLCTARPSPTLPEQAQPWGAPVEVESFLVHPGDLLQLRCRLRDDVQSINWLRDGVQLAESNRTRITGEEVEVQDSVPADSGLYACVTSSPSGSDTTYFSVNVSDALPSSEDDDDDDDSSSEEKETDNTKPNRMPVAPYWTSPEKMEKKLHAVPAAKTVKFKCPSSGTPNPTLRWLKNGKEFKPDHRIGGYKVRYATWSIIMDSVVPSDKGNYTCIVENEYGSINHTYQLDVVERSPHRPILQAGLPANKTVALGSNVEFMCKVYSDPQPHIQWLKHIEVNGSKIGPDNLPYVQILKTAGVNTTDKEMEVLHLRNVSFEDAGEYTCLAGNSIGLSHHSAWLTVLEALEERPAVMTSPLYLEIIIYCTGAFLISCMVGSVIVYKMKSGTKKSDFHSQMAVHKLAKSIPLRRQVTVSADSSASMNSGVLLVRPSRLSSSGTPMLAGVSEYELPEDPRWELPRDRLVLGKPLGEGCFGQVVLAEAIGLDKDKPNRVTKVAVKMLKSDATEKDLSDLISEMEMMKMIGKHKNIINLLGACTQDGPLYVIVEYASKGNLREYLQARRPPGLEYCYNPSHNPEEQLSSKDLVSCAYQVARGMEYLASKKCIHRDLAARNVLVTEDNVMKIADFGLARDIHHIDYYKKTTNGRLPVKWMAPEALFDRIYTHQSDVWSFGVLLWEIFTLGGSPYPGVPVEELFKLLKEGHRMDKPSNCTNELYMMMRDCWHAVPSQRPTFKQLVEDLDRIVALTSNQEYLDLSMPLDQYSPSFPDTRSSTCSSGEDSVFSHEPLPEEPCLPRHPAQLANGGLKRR
human Acetylcholinesterase (AChE), ACHE (gene 43), sequence (P22303 whole entry, looked up): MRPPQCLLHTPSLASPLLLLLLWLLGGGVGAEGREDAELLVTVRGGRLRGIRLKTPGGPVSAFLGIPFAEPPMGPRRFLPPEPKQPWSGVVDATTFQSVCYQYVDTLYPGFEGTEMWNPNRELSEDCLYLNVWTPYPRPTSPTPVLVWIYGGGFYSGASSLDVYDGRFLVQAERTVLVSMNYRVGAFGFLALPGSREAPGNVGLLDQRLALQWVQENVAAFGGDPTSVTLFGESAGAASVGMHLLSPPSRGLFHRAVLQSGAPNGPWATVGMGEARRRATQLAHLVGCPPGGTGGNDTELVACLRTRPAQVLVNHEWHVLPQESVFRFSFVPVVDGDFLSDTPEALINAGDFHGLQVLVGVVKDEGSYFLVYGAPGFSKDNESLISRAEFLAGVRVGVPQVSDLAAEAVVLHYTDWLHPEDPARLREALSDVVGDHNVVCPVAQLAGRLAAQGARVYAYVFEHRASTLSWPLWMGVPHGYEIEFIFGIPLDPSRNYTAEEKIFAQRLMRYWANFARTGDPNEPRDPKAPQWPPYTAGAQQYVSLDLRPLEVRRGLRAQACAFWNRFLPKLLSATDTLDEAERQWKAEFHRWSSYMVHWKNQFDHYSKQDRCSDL
Androgen receptor (Homo sapiens), sequence (P10275 whole entry, looked up, the tested form may be a part): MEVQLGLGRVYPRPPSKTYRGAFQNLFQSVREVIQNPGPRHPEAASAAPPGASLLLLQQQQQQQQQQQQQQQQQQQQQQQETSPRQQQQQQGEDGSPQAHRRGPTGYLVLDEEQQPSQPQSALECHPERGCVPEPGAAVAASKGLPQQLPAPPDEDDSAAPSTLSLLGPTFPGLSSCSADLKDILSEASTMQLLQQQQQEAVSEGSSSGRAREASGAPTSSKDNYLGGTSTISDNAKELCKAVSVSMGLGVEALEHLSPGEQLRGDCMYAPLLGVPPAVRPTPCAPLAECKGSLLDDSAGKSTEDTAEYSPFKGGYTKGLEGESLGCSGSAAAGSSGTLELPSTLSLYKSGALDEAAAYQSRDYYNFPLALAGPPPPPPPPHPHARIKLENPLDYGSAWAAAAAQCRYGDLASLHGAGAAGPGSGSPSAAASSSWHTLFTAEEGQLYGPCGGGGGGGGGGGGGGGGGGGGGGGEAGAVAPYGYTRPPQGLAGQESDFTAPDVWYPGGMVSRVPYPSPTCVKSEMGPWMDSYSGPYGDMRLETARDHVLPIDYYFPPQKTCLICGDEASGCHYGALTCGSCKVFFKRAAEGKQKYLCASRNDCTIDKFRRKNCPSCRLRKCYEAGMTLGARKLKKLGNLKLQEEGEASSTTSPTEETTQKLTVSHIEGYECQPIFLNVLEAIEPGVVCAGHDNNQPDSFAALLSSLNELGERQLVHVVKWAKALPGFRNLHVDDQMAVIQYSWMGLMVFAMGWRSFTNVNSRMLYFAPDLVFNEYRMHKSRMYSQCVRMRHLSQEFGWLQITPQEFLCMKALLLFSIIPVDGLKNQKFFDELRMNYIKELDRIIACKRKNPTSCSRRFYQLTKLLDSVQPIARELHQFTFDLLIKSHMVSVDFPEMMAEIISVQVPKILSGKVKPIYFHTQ
rat CYP1A2, Cyp1a2 (gene 24297), sequence (P04799 whole entry, looked up): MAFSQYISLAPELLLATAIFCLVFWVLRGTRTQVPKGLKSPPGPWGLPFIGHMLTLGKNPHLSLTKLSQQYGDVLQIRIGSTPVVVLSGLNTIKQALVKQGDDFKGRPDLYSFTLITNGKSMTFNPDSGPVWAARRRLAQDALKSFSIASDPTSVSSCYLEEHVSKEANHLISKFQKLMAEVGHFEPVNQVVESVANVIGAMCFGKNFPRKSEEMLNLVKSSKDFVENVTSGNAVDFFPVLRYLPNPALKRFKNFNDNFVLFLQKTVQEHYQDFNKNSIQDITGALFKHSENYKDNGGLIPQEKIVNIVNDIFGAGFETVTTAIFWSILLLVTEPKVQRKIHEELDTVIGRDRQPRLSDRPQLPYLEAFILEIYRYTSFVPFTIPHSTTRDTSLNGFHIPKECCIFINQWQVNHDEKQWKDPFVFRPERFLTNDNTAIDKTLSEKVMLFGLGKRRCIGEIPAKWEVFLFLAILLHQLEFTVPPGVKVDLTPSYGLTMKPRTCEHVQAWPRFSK
human Tyrosine Protein Kinase Receptor Tie-2 (Tie2), TEK (gene 7010), sequence (Q02763 whole entry, looked up): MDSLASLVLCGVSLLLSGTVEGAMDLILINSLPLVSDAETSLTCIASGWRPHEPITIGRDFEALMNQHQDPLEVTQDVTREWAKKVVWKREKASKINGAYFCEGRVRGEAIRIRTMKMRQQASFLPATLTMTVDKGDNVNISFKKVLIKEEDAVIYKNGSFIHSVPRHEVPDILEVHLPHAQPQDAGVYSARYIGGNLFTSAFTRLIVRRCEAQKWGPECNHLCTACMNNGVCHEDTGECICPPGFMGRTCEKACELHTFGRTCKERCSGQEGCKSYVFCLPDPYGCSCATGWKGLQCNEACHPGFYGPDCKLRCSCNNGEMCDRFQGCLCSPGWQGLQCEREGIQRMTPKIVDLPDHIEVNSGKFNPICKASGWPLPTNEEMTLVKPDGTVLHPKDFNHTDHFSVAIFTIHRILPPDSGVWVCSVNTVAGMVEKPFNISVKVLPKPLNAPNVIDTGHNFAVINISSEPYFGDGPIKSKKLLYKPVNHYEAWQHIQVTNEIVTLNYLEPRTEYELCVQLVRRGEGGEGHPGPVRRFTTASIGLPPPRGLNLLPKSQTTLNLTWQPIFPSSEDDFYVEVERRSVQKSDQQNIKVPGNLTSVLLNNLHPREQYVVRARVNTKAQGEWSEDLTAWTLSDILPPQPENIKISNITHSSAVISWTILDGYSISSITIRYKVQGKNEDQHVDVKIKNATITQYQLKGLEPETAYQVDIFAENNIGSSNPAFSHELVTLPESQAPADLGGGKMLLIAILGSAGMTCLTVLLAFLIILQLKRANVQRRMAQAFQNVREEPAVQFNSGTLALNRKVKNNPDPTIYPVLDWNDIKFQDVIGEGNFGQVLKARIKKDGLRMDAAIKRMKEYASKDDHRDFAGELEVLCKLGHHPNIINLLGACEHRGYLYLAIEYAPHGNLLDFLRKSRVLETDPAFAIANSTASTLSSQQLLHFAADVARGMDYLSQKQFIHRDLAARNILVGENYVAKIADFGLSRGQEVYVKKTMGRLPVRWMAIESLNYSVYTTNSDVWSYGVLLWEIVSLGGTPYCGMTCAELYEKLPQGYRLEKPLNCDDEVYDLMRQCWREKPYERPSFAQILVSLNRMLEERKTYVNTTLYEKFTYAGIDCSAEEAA
human CYP4F12, CYP4F12 (gene 66002), sequence (Q9HCS2 whole entry, looked up): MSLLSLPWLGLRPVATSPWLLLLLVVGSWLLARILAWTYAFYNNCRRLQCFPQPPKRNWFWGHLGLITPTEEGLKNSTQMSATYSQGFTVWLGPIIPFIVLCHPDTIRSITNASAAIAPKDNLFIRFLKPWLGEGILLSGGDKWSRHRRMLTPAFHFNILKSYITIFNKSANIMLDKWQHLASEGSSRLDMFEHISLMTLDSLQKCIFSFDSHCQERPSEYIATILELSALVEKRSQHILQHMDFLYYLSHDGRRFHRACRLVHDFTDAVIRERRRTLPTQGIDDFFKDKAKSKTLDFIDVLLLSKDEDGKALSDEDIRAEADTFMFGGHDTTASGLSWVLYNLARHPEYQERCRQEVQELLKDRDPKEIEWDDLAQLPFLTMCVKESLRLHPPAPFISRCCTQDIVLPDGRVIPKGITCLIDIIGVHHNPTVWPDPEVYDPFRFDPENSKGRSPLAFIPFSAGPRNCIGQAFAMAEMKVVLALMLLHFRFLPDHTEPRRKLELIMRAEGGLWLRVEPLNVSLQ
human Phosphatase and Tensin Homolog (PTEN), PTEN (gene 5728), sequence (P60484 whole entry, looked up): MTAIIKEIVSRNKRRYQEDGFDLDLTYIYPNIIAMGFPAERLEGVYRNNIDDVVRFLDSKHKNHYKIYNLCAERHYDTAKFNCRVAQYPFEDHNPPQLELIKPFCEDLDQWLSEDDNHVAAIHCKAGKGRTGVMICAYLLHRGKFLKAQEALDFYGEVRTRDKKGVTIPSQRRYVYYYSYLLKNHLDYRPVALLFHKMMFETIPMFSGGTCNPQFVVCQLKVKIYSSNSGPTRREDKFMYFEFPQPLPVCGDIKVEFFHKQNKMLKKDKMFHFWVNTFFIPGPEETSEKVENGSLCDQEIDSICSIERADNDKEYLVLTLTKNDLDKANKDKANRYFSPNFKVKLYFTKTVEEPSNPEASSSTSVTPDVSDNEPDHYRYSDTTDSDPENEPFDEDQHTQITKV
human Androgen Receptor (AR), AR (gene 367), sequence (P10275 whole entry, looked up): as the sequence (P10275 whole entry, looked up, the tested form may be a part) above

With `CC(=O)OCc1ccccc1`, the compound was called inactive in experiment [1].
`NC(=O)c1nc(-c2cccc(-c3cc(F)ccc3OCC(F)(F)C(F)(F)F)c2)n[nH]1`: the compound was classed as inactive in experiment [1] and in [2]. The AC50 in experiment [3] is 1.27 µM (active).
As for `N[C@H]1C(O)O[C@H](CO)[C@H](O)[C@@H]1O` (some centres not stated), in [1], the result was inactive.
As for `COc1ccc(C(=O)/C(Br)=C\C(=O)O)cc1`, the compound was classed as inactive in [1] and in experiment [4].
As to `CO[Si](CCC1CCC2OC2C1)(OC)OC` (configuration not stated), the result in [1] and in experiment [4] was inactive.
Regarding `Cc1cc(CCN2CCN(c3nsc4ccccc34)CC2)cc2c1NC(=O)CC2(C)C`, the call in [1], in experiment [5], in [6], in [7] and in [8] was inactive.
As to `CC(C)CCCCCCc1ccc(OCCOCCO)cc1`, the compound was called inactive in [1].
For the compound `N#CSCSc1nc2ccccc2s1`, the call in [1], in experiment [14], in [15] and in [16] was inactive. In addition, the AC50 in [9] is 2.72 µM (active); in [10], 4.46 µM (active); in experiment [11] it was 5.12 µM (active); in experiment [12] it was 0.926 µM (active); in [13], 25 µM (active); in experiment [8] it was 25 µM (active). The concentration at half-maximal activity (AC50) in experiment [17] is 45.9 µM (active).
Regarding `CSc1ccc(Oc2ccc(S(N)(=O)=O)cc2CN(C)C)cc1C`, the call in experiment [1], in [5], in experiment [18], in experiment [7] and in [13] was inactive. The AC50 in experiment [2] is 8.72 µM (active).
Turning to `CC(C)(C)c1n[nH]c(=O)n(N)c1=O`, in experiment [1], the compound was classed as inactive.
Consider `C[C@]12CC[C@@H]3c4ccc(O)cc4C[C@@H](CCCCCCCCCS(=O)CCCC(F)(F)C(F)(F)F)[C@H]3[C@@H]1CC[C@@H]2O` (some centres not stated), for which the compound was classed as inactive in experiment [1], in experiment [5], in experiment [15] and in experiment [19].
With `Cc1cc(NC(=O)C(=O)O)cc(C)c1Oc1ccc(O)c2c1CCC2`, the call in experiment [1] and in [7] was inactive.
As for `CC[C@H](c1ccc(O)cc1)[C@@H](CC)c1ccc(O)cc1`, the result in experiment [1] and in experiment [20] was inactive. Moreover, the AC50 in experiment [5] was 4.88 µM (active).
